Compounds without any hit were thinned out: in the full panel of roughly 83,000, 20% have a hit.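 Assay: single dose, 48 h. Readout: percent growth (0 = no net growth; negative = cell death). Active: <10.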 A number with no mark means an inactive call. The source made the active and inactive calls.
Test system: DU-145 prostate
Assay: NCI-60 one-dose screen, 48 h (100 = growth as untreated, 0 = no growth, -100 = all killed)
Settings: 10 µM unless noted

SMILES | growth
COc1ccccc1-c1ccc2c(N)c(C(=O)c3ccc4c(c3)OCO4)sc2n1 | 90.5%
CC(=O)C1=C(O)C=C2Oc3c(C(=O)/C=C/c4cc(C(F)(F)F)cc(C(F)(F)F)c4)c(O)c(C)c(O)c3[C@]2(C)C1=O | -71.4% (active)
CC/C=C\C[C@H](O)C/C=C1/C(=O)C=C[C@@H]1C/C=C\CCCC(=O)NC(C)C | 27.2%
COc1ccc(C(=O)c2sc3nc4c(cc3c2N)CCCC4)cc1OC | 62%
CS(CCCCN=C=S)=NC(=O)c1c(F)c(F)c(F)c(F)c1F (stereo not drawn) | 41.4%
COc1ccc(-c2c(C)noc2-c2ccc(O)cc2O)cc1 | 64.4%
COc1ccc(C(=O)c2sc3nc(-c4ccccc4OC)ccc3c2N)cc1OC | 70.1%
NC1=CC(=O)C(=O)c2ccccc21 | 102%
COc1ccc(C(=O)c2sc3nc4c(c(C(F)(F)F)c3c2N)CN(C(C)=O)CC4)cc1OC | 104%
COc1cc(C(=O)/C=C/c2c(C)n([O-])c3ccc(C)cc3[n+]2=O)cc(OC)c1OC | 49.3%
COc1cc(C2C(C(=O)c3cccs3)=C(O)C(=O)N2CCN2CCOCC2)cc(OC)c1OC (stereo not drawn) | 106%
COC(=O)C12C3C(=O)N(c4ccc(OC)cc4)C(=O)C3C(c3cn(-c4ccccc4)nc3C)N1[C@H](c1cn(-c3ccccc3)nc1C)[C@@H]1C(=O)N(c3ccc(OC)cc3)C(=O)[C@@H]12 (stereo partly drawn) | 109%
COc1cc(C2CC(=O)Nc3c2cnn3Cc2ccco2)cc2c1OCCO2 (stereo not drawn) | 104%
COc1ccc(C2CC(=O)Nc3c2c(C)nn3-c2nc3ccccc3[nH]2)cc1 (stereo not drawn) | 89.1%
CCn1cc2c(cc1=O)-c1nc3ccccc3c3ccnc(c13)C2=O | 36.6%
NCc1cn2cc(Cl)sc2n1 | 114%
CCOc1ccc(Nc2nc(-c3c(C)nc4ncccn34)cs2)cc1 | 0.86% (active)
N#CC1=C(N)Oc2c(ccc3ccccc23)C1c1cccs1 (stereo not drawn) | -21.2% (active)
CCOC(=O)C12CCCC1=CC(=O)CC2 (stereo not drawn) | 116%
CCCC(=O)Oc1ccc(/C(=C(/CC)Cc2ccccc2)c2ccc(OCCN3CCCC3)cc2)cc1 | 87%

SMILES | growth
C=C1CCC2C3(C)COC(c4ccc(OC)cc4Br)OC3CCC2(C)C1/C=C/C1=CCOC1=O (stereo not drawn) | 86.6%
CS(=O)(=O)c1c(Nc2ccccc2)n[nH]c1N | 115%
CC/C=C\C[C@H](O)C/C=C1/C(=O)C=C[C@@H]1C/C=C\CCCC(N)=O | 18.8%
CCN(CC)C12CCCCC1(C)C(C#N)(C#N)C(C#N)=C(N)O2 (stereo not drawn) | 107%
O=C1c2c[n+](Cc3ccccc3)ccc2-c2nc3ccccc3c3ccnc1c23 | -89.5% (active)
Cc1nn(-c2nc3ccccc3[nH]2)c2c1C(c1ccc3c(c1)OCO3)CC(=O)N2 (stereo not drawn) | 30.7%
O=c1ccc2cc3ccccc3cc2[nH]1 | 100%
O=C(Nc1cccc2[nH]c(C(F)(F)F)nc12)c1ccc(Br)cc1F | 46.8%
COc1cc(-c2cnc3nonc3n2)c(OC)c2c1OCO2 | 113%
COc1cnc2c(c1)C(=O)c1c-2n(CCCBr)c(=O)c2cc([N+](=O)[O-])ccc12 | 7.11% (active)
Clc1cccc(Nc2nc(Nc3cnc4ccccc4c3)c3[nH]cnc3n2)c1 | 82.6%
COc1cc(C2CC(=O)c3c(C)nn(-c4nc5ccccc5[nH]4)c3C2)cc(OC)c1OC (stereo not drawn) | 85%
CC(C)Oc1nc2c(c(=O)n(C)c(=O)n2C)n1C | 105%
CC/C=C\C[C@H](F)C/C=C1/C(=O)C=C[C@@H]1C/C=C\CCCC(=O)OC | 25.7%
Cc1ccn2c(-c3csc(Nc4cccc(O)c4)n3)c(C)nc2c1 | 17.7%
O=C(/C=C/c1cc2ccccc2[nH]c1=O)/C=C/c1cc2ccccc2[nH]c1=O | 10.1%
COc1ccc(-c2cnoc2-c2cc(OC)c3c(c2)OCCO3)cc1 | -9.77% (active)
CC/C(Cc1ccccc1)=C(\c1ccc(OCCN2CCCC2)cc1)c1ccc(OC(C)=O)cc1 | 95.6%
C[C@]12C[C@@H](c3ccoc3)OC(=O)[C@@H]1CC[C@]1(C)[C@@H]2CC[C@@H](O)[C@]1(C)O | 73%

Test system: K-562 leukemia
Assay: as above
Settings: 10 µM unless noted

SMILES | growth
COc1ccccc1-c1ccc2c(N)c(C(=O)c3ccc4c(c3)OCO4)sc2n1 | 14.4%
CC(=O)C1=C(O)C=C2Oc3c(C(=O)/C=C/c4cc(C(F)(F)F)cc(C(F)(F)F)c4)c(O)c(C)c(O)c3[C@]2(C)C1=O | -20.7% (active)
CC/C=C\C[C@H](O)C/C=C1/C(=O)C=C[C@@H]1C/C=C\CCCC(=O)NC(C)C | 3.29% (active)
COc1ccc(C(=O)c2sc3nc4c(cc3c2N)CCCC4)cc1OC | 10.9%
CS(CCCCN=C=S)=NC(=O)c1c(F)c(F)c(F)c(F)c1F (stereo not drawn) | 22.5%
COc1ccc(-c2c(C)noc2-c2ccc(O)cc2O)cc1 | 39.6%
COc1ccc(C(=O)c2sc3nc(-c4ccccc4OC)ccc3c2N)cc1OC | 25.1%
NC1=CC(=O)C(=O)c2ccccc21 | 71%
COc1ccc(C(=O)c2sc3nc4c(c(C(F)(F)F)c3c2N)CN(C(C)=O)CC4)cc1OC | 78.2%
COc1cc(C(=O)/C=C/c2c(C)n([O-])c3ccc(C)cc3[n+]2=O)cc(OC)c1OC | 0.289% (active)
COc1cc(C2C(C(=O)c3cccs3)=C(O)C(=O)N2CCN2CCOCC2)cc(OC)c1OC (stereo not drawn) | 116%
COC(=O)C12C3C(=O)N(c4ccc(OC)cc4)C(=O)C3C(c3cn(-c4ccccc4)nc3C)N1[C@H](c1cn(-c3ccccc3)nc1C)[C@@H]1C(=O)N(c3ccc(OC)cc3)C(=O)[C@@H]12 (stereo partly drawn) | 92.3%
COc1cc(C2CC(=O)Nc3c2cnn3Cc2ccco2)cc2c1OCCO2 (stereo not drawn) | 29.6%
COc1ccc(C2CC(=O)Nc3c2c(C)nn3-c2nc3ccccc3[nH]2)cc1 (stereo not drawn) | -33.9% (active)
CCn1cc2c(cc1=O)-c1nc3ccccc3c3ccnc(c13)C2=O | 50.6%
NCc1cn2cc(Cl)sc2n1 | 95%
CCOc1ccc(Nc2nc(-c3c(C)nc4ncccn34)cs2)cc1 | 4.04% (active)
N#CC1=C(N)Oc2c(ccc3ccccc23)C1c1cccs1 (stereo not drawn) | 0.938% (active)
CCOC(=O)C12CCCC1=CC(=O)CC2 (stereo not drawn) | 89%
CCCC(=O)Oc1ccc(/C(=C(/CC)Cc2ccccc2)c2ccc(OCCN3CCCC3)cc2)cc1 | 2.42% (active)

SMILES | growth
C=C1CCC2C3(C)COC(c4ccc(OC)cc4Br)OC3CCC2(C)C1/C=C/C1=CCOC1=O (stereo not drawn) | 31.1%
CS(=O)(=O)c1c(Nc2ccccc2)n[nH]c1N | 93.2%
CC/C=C\C[C@H](O)C/C=C1/C(=O)C=C[C@@H]1C/C=C\CCCC(N)=O | -1.14% (active)
CCN(CC)C12CCCCC1(C)C(C#N)(C#N)C(C#N)=C(N)O2 (stereo not drawn) | 95.5%
O=C1c2c[n+](Cc3ccccc3)ccc2-c2nc3ccccc3c3ccnc1c23 | -6.85% (active)
Cc1nn(-c2nc3ccccc3[nH]2)c2c1C(c1ccc3c(c1)OCO3)CC(=O)N2 (stereo not drawn) | -14.8% (active)
O=c1ccc2cc3ccccc3cc2[nH]1 | 57.6%
O=C(Nc1cccc2[nH]c(C(F)(F)F)nc12)c1ccc(Br)cc1F | 13%
COc1cc(-c2cnc3nonc3n2)c(OC)c2c1OCO2 | 49.2%
COc1cnc2c(c1)C(=O)c1c-2n(CCCBr)c(=O)c2cc([N+](=O)[O-])ccc12 | 11.7%
Clc1cccc(Nc2nc(Nc3cnc4ccccc4c3)c3[nH]cnc3n2)c1 | 81.5%
COc1cc(C2CC(=O)c3c(C)nn(-c4nc5ccccc5[nH]4)c3C2)cc(OC)c1OC (stereo not drawn) | 71.7%
CC(C)Oc1nc2c(c(=O)n(C)c(=O)n2C)n1C | 95%
CC/C=C\C[C@H](F)C/C=C1/C(=O)C=C[C@@H]1C/C=C\CCCC(=O)OC | -5.83% (active)
Cc1ccn2c(-c3csc(Nc4cccc(O)c4)n3)c(C)nc2c1 | 2.56% (active)
O=C(/C=C/c1cc2ccccc2[nH]c1=O)/C=C/c1cc2ccccc2[nH]c1=O | 1.78% (active)
COc1ccc(-c2cnoc2-c2cc(OC)c3c(c2)OCCO3)cc1 | 6.93% (active)
CC/C(Cc1ccccc1)=C(\c1ccc(OCCN2CCCC2)cc1)c1ccc(OC(C)=O)cc1 | 3.2% (active)
C[C@]12C[C@@H](c3ccoc3)OC(=O)[C@@H]1CC[C@]1(C)[C@@H]2CC[C@@H](O)[C@]1(C)O | 39.8%

From PubChem BioAssay (NCI)
